# From PubChem
# Only some compounds are listed: those with a hit (about 2.4% of all), similar ones and a draw of the others.
# D2 PAM-1 = D2 dopamine receptor (human) potentiation. hit rate 0.34% among 340,000. HEK293 T-REx D2, calcium flux, EC20 dopamine potentiation. P14416. AID 485347. potentiation, % at 10 µM;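 active means potentiation over 3 SD above the plate norm, cut at about 30% in these data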; further: 0% is about no effect
# Target sequence (P14416 whole entry, looked up): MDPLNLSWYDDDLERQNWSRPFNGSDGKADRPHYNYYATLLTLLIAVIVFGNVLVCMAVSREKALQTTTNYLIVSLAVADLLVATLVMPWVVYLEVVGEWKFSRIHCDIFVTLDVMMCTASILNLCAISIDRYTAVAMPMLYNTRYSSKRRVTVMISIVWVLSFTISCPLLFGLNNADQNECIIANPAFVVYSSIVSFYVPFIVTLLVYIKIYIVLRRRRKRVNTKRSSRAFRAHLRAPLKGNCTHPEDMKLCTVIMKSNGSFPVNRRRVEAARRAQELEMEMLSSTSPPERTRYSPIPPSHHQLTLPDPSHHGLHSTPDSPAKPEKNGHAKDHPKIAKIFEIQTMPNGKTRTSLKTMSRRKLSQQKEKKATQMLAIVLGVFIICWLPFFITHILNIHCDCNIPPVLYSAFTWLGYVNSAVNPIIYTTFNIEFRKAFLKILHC
#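 Tetracycline-induced HEK293 T-REx cells force-coupled to calcium signalling expressed D2; compounds were pin-added after a 10 s baseline, read kinetically 180 s, then an EC20 dopamine challenge followed with a further 180 s calcium read.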
# D2 ag-1 = agonists of human D2 dopamine receptor | HEK293 T-REx D2 cells, calcium flux agonist mode | activation, % at 2 µM | P14416 | AID 485358 | hit rate 0.53% among 340,000;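 active means activation over 3 SD above normal in the single-dose calcium agonist read, cut at about 30% in these data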; further: 0% is about no effect
#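 Agonism scored from kinetic calcium signal (1 read/sec, 180 s) following compound pin transfer, after a 10 s baseline. Cells: HEK293 Trex line expressing inducible D2 receptor coupled to calcium, dye-loaded after overnight culture at 30 C.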
# D2 PAM-2 = human D2 receptor positive allosteric modulation. DiscoveRx D2 beta-arrestin cells, luminescence, 90 min; 100% = 57 uM dopamine signal. hit rate 0.23% among 360,000. P14416. potentiation, % (concentration not given with the values); in the data active means potentiation above about 50%
#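 PathHunter beta-arrestin assay in DiscoveRx D2 cells. Compounds were added with an EC20 of dopamine (50 nM final) for 90 min at 37 deg C. Luminescence was read 1 h after detection reagent, with 57 uM dopamine as the EC100 control.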
# D2 ag-2 = agonists of human D2 dopamine receptor (beta-arrestin); DiscoveRx PathHunter D2 beta-arrestin, luminescence, 90 min; 100% = 57 uM dopamine signal; P14416; AID 624465; activation, % (test concentration not listed); hit rate 0.084% among 360,000; in the data active means activation above about 40%
#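 DiscoveRx PathHunter D2 beta-arrestin cells (2,100/well) attached overnight, then compound-stimulated 90 min at 37 C in HBSS/10 mM HEPES/0.1% Tween-20 buffer; beta-galactosidase complementation read by luminescence after 1 h at ambient temperature. Dopamine 57 uM final (EC100) as control.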
# D2 antagonist = antagonists of human D2 dopamine receptor | HEK293 TREx D2 cells, calcium flux, dopamine EC80 | inhibition, % at 10 µM | hit rate 2% among 340,000; in the data active means inhibition above about 30%; inactive means below that, where a call was filed; further: 0% is about no effect
#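 Calcium mobilization kinetics were recorded at 1 s intervals in tetracycline-induced HEK293 T-REx D2 cells, first for 180 s after compound addition and then 180 s after EC80 dopamine.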
# Starred values were filed as active, the others as inactive; ? = inconclusive; · = no result shown; ! = a repeat was not active.
SMILES,D2 PAM-1,D2 ag-1,D2 PAM-2,D2 ag-2,D2 antagonist
O=[N+]([O-])c1cccc(OCCN2CCC(Cc3ccccc3)CC2)c1,-20.3,0.4,-25.9,-0.4,67.4*
CCOc1ccc(C2C(C(=O)O)CCC(=O)N2C2CCCCC2)cc1 (centres undefined),7.2,0.0,-3.4,-2.1,-3.2
O=C(Nc1ccc(Br)cc1)C1C2C=CC3(O2)C1C(=O)N(CCN1CCCCC1)C3C(=O)NC1CCCCC1 (centres undefined),-7.8,-0.4,-6.0,-0.4,-7.6
COc1ccccc1C(=O)NCC(=O)N1CC=C(c2ccccc2)CC1,-6.4,-0.9,-12.5,2.0,30.2*
Cc1nc(SCC(=O)Nc2cccc(Cl)c2)n[nH]1,30.0*,-0.3,-5.8,-2.7,-13.6
CCc1ccc(CNc2ccc(N3CCN(C(C)=O)CC3)cc2)cc1,8.5,0.3,81.5*,12.2,-2.2
CCCCNCCOCCOc1ccccc1-c1ccccc1,-20.6,-0.1,-27.0,2.4,76.4*
Cc1ccc(C(=O)c2cnc3ccccc3c2-c2ccccc2)cc1,30.8*,1.8,-7.0,-4.2,-3.8
O=C(c1ccc2c(c1)OCCO2)C1CCN(C(=O)Nc2ccc(F)cc2)CC1,1.0,-0.3,0.2,2.2,-8.0
Cc1ccc(NS(=O)(=O)c2c(C)nc3sccn3c2=O)cc1,-2.2,0.7,-4.1,-1.4,9.4
CC(C)(C)C(=O)Nc1nc(-c2ccc3c(c2)OCO3)cs1,21.6,-0.6,-18.2,-2.7,-2.5
COc1cc(C(=O)Nc2cc(S(C)(=O)=O)ccc2Cl)ccc1OCC(=O)N1CCOCC1,-5.5,0.0,-3.8,-4.9,35.6*
CC(C)(C)CC(C)(C)N=C1NS(=O)(=O)c2cc([N+](=O)[O-])ccc21,7.9,0.6,29.3,?,15.1
CCOC(=O)C1CCN(C(=O)COc2cccc(C)c2)CC1,2.2,0.2,0.0,-1.3,-2.8
CCOc1ncccc1C(=O)Nc1nnc(C)s1,10.8,-0.9,-7.3,-5.6,-0.9
CCC[C@@H](CN1CCC[C@H]1CN1C(N)=NC[C@H]1C(C)C)N1C[C@@H]([C@H](C)CC)N(CCCC2CCCC2)C1=N,·,·,·,-2.0,·
O=C(NCc1ccc(F)cc1)C(=O)c1cn(CC(=O)N2CCCC2)c2ccccc12,7.2,-1.2,1.6,4.1,11.3
O=C(c1ccc(Cl)cc1)c1coc2ccc(O)cc12,0.2,0.4,-3.4,-3.3,34.7*
CC(Cc1ccco1)NC(=O)c1ccc(C(F)(F)F)cc1 (centres undefined),-12.0,-1.2,-13.7,-2.5,32.2*
O=C(COC(=O)C1CC(O)CN1S(=O)(=O)c1ccc(Cl)cc1)c1ccccc1 (centres undefined),2.1,-1.1,-16.0,1.2,-27.3
CCS(=O)(=O)N1CCN(Cc2c[nH]c3ccccc23)CC1,-18.7,2.7,-2.0,0.7,-35.1
O=C(NCCS(=O)(=O)N1CCN(c2ccc(F)cc2)CC1)C1CC(=O)N(c2ccc(F)cc2)C1 (centres undefined),-9.6,0.6,·,·,·
CCN1CCN(c2sc(S(=O)(=O)CC)nc2S(=O)(=O)c2ccc(C)cc2)CC1,·,·,-26.9,-1.6,·
COc1cccc(/C=N/NC(=O)c2nnn(-c3nonc3N)c2C(C)C)c1,13.1,0.4,-7.8,3.0,-2.5
CC1CCN(C(=O)CC2C(=O)Nc3c2c(=O)n(C)c(=O)n3Cc2ccccc2)CC1 (centres undefined),3.5,-0.5,-7.6,0.6,-9.3
SMILES,D2 PAM-1,D2 ag-1,D2 PAM-2,D2 ag-2,D2 antagonist
O=[N+]([O-])c1ccc(-n2nnnc2CN2CCCCC2)cc1,1.7,0.3,5.4,0.0,-6.3
OCCNCC1(O)C2CC3CC(C2)CC1C3 (centres undefined),-1.7,0.5,-12.1,-0.4,0.5
O=[N+]([O-])c1nn(-c2ccc3c(c2)OCCO3)n(O)c1=NCc1ccccc1Cl,-1.6,-0.2,54.3*,12.4,23.9
CCC(=O)Nc1cccc(-n2nnnc2SCC(=O)c2ccc(C)c(C)c2)c1,6.4,-2.0,0.4,1.0,7.2
Cc1ccc(-c2c[n+](CC(=O)Nc3c(C)cccc3C)c3n2CCC3)cc1,-13.0,0.7,-18.7,-6.0,0.1
CS(=O)(=O)N(CCc1ccccc1)CC(=O)N1CCN(Cc2ccc3c(c2)OCO3)CC1,7.9,-1.5,-9.8,-2.6,43.5*
Cc1[nH]c2ccccc2c1C(c1ccncc1)N1CCN(c2ccccn2)CC1 (centres undefined),-21.0,35.2*,2.7,-0.4,14.6
COc1cccc(CN2CCN(Cc3cccc(Oc4ccccc4)c3)CC2)c1OC,-24.4,-0.5,-41.0,-3.0,-15.8
Cc1cc(N2CCOCC2)n2nc(C)c(-c3ccc(Cl)cc3)c2n1,1.4,1.2,-4.4,-4.7,33.0*
O=C(O)c1ccc(N/N=C/c2ccc(-c3cccc(Cl)c3)o2)cc1,·,·,2.8,12.1,·
O=C1S/C(=C\c2ccc(N3CCOCC3)o2)C(=O)N1c1ccccc1,5.1,30.7*,0.0,1.4,3.8
CC[C@@]1(C(=O)OC)N[C@H](CN(C)C(=O)c2ccccc2)[C@@H]2C(=O)N(C)C(=O)[C@@H]21,·,·,-3.5,-1.5,·
COc1ccc(OC)c(NC(=O)C(C)N2c3cccc4cccc(c34)S2(=O)=O)c1 (centres undefined),11.8,0.0,6.0,0.6,33.6*
OC(CN1CCN(c2ccccn2)CC1)Cn1c2ccccc2c2ccccc21 (centres undefined),-19.3,2.1,-6.0,7.6,2.3
c1ccc2c(c1)CCN(CCCNc1nc3ccccc3n3cnnc13)C2,-26.4,0.0,-9.8,-7.3,69.9*
Cc1ccc(CNC(=O)C2CCN(S(=O)(=O)c3cccc4nonc34)CC2)cc1,-2.4,0.5,4.2,-2.0,-4.8
COc1cc(/C=C2\SC(=O)N(CC(=O)Nc3ccccc3F)C2=O)cc(Cl)c1O,-5.9,41.4*,3.4,5.1,17.5
CN1/C(=C\C=C(/C#N)C(=O)Nc2ccccc2F)C(C)(C)c2ccccc21,-4.5,62.3*,-2.7,-4.2,3.5
COc1ccc(NC(=O)c2cnc(SC)nc2C)c(OC)c1,18.8,0.8,0.2,-0.8,37.8*
Cc1ccc(Nc2nnc(SCC(=O)NC3CCS(=O)(=O)C3)s2)c(C)c1 (centres undefined),-8.2,0.8,-34.8,-7.1,38.8*
CCCNC(=O)C(Cc1ccc(Cl)cc1)NC(=O)c1ccc(-c2ccccc2)cc1 (centres undefined),-2.4,0.0,1.4,-0.1,-1.8
COc1ccc(NC(=O)COC(=O)c2cc(OC)c(OC)cc2NC(=O)c2ccco2)cc1OC,17.5,0.4,-5.0,-1.3,57.5*
Cn1cc(S(=O)(=O)CC(=O)Nc2ccc(Br)cc2)c2ccccc21,-12.8,-0.8,-9.9,-2.5,39.2*
